Bioassay records (PubChem BioAssay)
Only some compounds are listed: those with a hit (about 2.3% of all), similar ones and a draw of the others.
pPAFAH FP inh: pPAFAH (human) enzyme inhibition; hit rate 1.5% among 330,000; recombinant pPAFAH, FP-rhodamine probe fluorescence polarization; AID 463082; inhibition, % at 3.39 µM;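 active = inhibition above the mean inhibition across the screen plus 3 SD, cut at about 25% in these data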;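 also: inhibitors block binding of the rhodamine activity-based probe so polarization drops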
Fam108B inh: blocks mouse Fam108B hydrolase in RBBP9 counter-screen; recombinant Fam108B, FP-Rh probe fluorescence polarization; inhibition, % at 9.51 µM; hit rate 0.33% among 300,000; AID 1947;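 active = inhibition above the screen mean inhibition plus 3 SD, computed separately per campaign, cut at about 18% in these data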;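 also: inhibitors lower polarization as less probe binds the enzyme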
GSTO1 counter: counter-screen for RBBP9 inhibitors: inhibitors of human GSTO1; P78417; recombinant GSTO1, activity-based probe fluorescence polarization; inhibition, % at 5.96 µM; hit rate 1.1% among 300,000;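 active = inhibition above the campaign mean inhibition plus 3 SD, cut at about 35% in these data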
Target sequence (P78417 whole entry, looked up): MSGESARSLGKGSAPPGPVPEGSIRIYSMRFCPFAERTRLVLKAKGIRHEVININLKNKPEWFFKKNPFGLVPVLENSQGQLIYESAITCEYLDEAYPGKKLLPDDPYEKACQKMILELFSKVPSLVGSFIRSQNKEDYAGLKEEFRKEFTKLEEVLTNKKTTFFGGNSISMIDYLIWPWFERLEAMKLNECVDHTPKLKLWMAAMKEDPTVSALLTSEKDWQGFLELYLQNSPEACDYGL
PME-1 inh: blocks human protein phosphatase methylesterase 1 | recombinant PME-1, FP-Rh probe fluorescence polarization | hit rate 0.53% among 320,000 | Q9Y570 | AID 2130 | inhibition, % at 5.9 µM;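 active = inhibition above the campaign mean of all compounds plus 3 SD, cut at about 26% in these data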;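 also: competitive labeling of PME-1 active site by serine hydrolase directed probe; inhibitors block probe labeling so polarization falls and inhibition rises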
Target sequence (Q9Y570 whole entry, looked up): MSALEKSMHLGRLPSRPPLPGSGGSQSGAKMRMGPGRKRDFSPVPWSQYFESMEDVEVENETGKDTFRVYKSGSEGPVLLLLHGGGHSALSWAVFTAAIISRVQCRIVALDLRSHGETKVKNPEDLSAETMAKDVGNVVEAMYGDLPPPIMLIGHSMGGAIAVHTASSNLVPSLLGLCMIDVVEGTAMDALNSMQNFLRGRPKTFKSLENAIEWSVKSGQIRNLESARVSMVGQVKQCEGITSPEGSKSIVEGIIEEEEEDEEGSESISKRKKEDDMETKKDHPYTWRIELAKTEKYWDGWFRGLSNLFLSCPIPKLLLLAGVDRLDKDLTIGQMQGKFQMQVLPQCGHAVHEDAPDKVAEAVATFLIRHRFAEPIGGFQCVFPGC
PAD4 inh: PAD4 (human) enzyme inhibition; hit rate 0.41% among 330,000; inhibition, % at 6.36 µM; Q9UM07; recombinant PAD4, RCA probe fluorescence polarization;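 active = percent inhibition above a cutoff equal to the mean of all tested compounds plus 3 SD, cut at about 15% in these data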
Hits are given with their value.

For COc1ccc(N2CCN(c3ncnc4scc(-c5ccccc5)c34)CC2)cc1 the results were pPAFAH FP inh 32, Fam108B inh inactive, GSTO1 counter inactive, PME-1 inh inactive and PAD4 inh inactive.
`CCCC(=O)NC(c1ccccc1)c1c(O)ccc2ccccc12` (centres undefined) gave pPAFAH FP inh inactive, Fam108B inh inactive, GSTO1 counter inactive, PME-1 inh inactive and PAD4 inh inactive.
`COc1cc2cc(CCCOC(=O)c3ccc(C#N)cc3)oc(=O)c2cc1OC` gave pPAFAH FP inh inactive, PME-1 inh inactive and PAD4 inh inactive.
`O=[N+]([O-])c1cc(C(F)(F)F)ccc1NCCCCNS(=O)(=O)c1ccc2ccccc2c1` gave pPAFAH FP inh inactive, Fam108B inh inactive, GSTO1 counter inactive, PME-1 inh inactive and PAD4 inh inactive.
`CCCCOc1ccc(C(=O)OCC(=O)NC2CCCC2)cc1` gave pPAFAH FP inh 25, Fam108B inh inactive, GSTO1 counter inactive, PME-1 inh inactive and PAD4 inh inactive.
Screening Cc1cccc(NS(=O)(=O)c2ccc(C(=O)N3CC(C)OC(C)C3)cc2)c1C (centres undefined) returned pPAFAH FP inh 29, Fam108B inh inactive, GSTO1 counter inactive, PME-1 inh inactive and PAD4 inh inactive.
COc1ccccc1OCCn1c(SCC(=O)O)nc2ccccc21 was read as pPAFAH FP inh inactive, Fam108B inh inactive, GSTO1 counter inactive, PME-1 inh inactive and PAD4 inh inactive.
Screening COC/C=C/C1=CC2=CC(=O)C(C)(OC(=O)c3cnc4ccccc4n3)C(=O)C2=CO1 (centres undefined) returned pPAFAH FP inh 55, Fam108B inh inactive, GSTO1 counter 56, PME-1 inh inactive and PAD4 inh 50.
For CNc1cncc(C(=O)O)c1 the results were pPAFAH FP inh inactive, Fam108B inh inactive, GSTO1 counter inactive, PME-1 inh inactive and PAD4 inh inactive.
Screening CCOc1cc(/C=N/NC(=O)c2cccnc2)cc(Br)c1OCC(N)=O returned pPAFAH FP inh inactive, Fam108B inh inactive, GSTO1 counter inactive, PME-1 inh inactive and PAD4 inh inactive.
For O=C(CN1C(=O)C(=O)N(Cc2ccccc2)C1=O)Nc1ccc(F)c(Cl)c1 the results were pPAFAH FP inh inactive, Fam108B inh inactive, GSTO1 counter inactive, PME-1 inh inactive and PAD4 inh inactive.
CCOC(=O)CCN(Cc1cccs1)S(=O)(=O)c1ccc(F)cc1 was read as pPAFAH FP inh inactive, Fam108B inh inactive, GSTO1 counter 37.5, PME-1 inh inactive and PAD4 inh inactive.
O=C(Nc1ccc(C(F)(F)F)cc1)C1=NN(C2CCS(=O)(=O)C2)C(=O)CC1 (centres undefined) was read as pPAFAH FP inh inactive, PME-1 inh inactive and PAD4 inh inactive.
Screening CCOC(=O)N1CCC(N2C(=O)c3ccccc3C2Nc2cc(C)cc(C)c2)CC1 (centres undefined) returned pPAFAH FP inh inactive, Fam108B inh inactive, GSTO1 counter inactive, PME-1 inh inactive and PAD4 inh inactive.
C=C(C)COc1ccc(-c2[nH]ncc2-c2ccc(OC)c(OC)c2)c(O)c1 was read as pPAFAH FP inh inactive, Fam108B inh inactive, GSTO1 counter inactive, PME-1 inh 29 and PAD4 inh inactive.
Screening CCOc1ccc(N2C(=O)CS/C2=C(\C(Cl)=C(Cl)Cl)[N+](=O)[O-])cc1 returned pPAFAH FP inh 28, Fam108B inh inactive, GSTO1 counter 51, PME-1 inh inactive and PAD4 inh inactive.
Screening CCOc1ccc(NS(=O)(=O)c2ccc(NC(C)=O)c(OC)c2)cc1 returned pPAFAH FP inh 24.7, Fam108B inh inactive, GSTO1 counter inactive, PME-1 inh inactive and PAD4 inh inactive.
Screening COc1ccc2cc(C(c3nnnn3C(C)(C)C)N3CCc4ccccc4C3)c(=O)[nH]c2c1 (centres undefined) returned pPAFAH FP inh 34, Fam108B inh inactive, GSTO1 counter inactive, PME-1 inh inactive and PAD4 inh inactive.
For COCCn1c(SCC(=O)Nc2sccc2C(N)=O)nc2cc(Cl)ccc2c1=O the results were pPAFAH FP inh inactive, Fam108B inh inactive, GSTO1 counter inactive, PME-1 inh inactive and PAD4 inh inactive.
`Cc1ccc(-n2nc(C)c3c2OC(N)=C(C#N)C3c2ccco2)cc1` (centres undefined) gave pPAFAH FP inh inactive, Fam108B inh inactive, GSTO1 counter 36, PME-1 inh inactive and PAD4 inh inactive.
For O=C1NCCCC2c3cc(O)c4ccccc4c3OC12N1CCCCC1 (centres undefined) the results were pPAFAH FP inh inactive, Fam108B inh inactive, GSTO1 counter 81, PME-1 inh inactive and PAD4 inh 34.
For COCc1nc(-c2ccc(-c3ccccc3)nc2OC)no1 the results were pPAFAH FP inh 26, Fam108B inh inactive, GSTO1 counter inactive, PME-1 inh inactive and PAD4 inh inactive.
CC[C@H](C)[C@H](NC(=O)c1ccccc1)C(=O)NC(CC(=O)O)c1ccc(F)cc1 (some centres undefined) was read as pPAFAH FP inh inactive, Fam108B inh inactive, GSTO1 counter inactive, PME-1 inh inactive and PAD4 inh inactive.
Screening CC(C)(C)c1ccc(O)c(N=Cc2cc(Br)ccc2O)c1 returned pPAFAH FP inh inactive, Fam108B inh inactive, GSTO1 counter 35.2, PME-1 inh inactive and PAD4 inh inactive.
Screening c1ccc2cc(-c3cc4ccccn4c3)ccc2c1 returned pPAFAH FP inh 28, Fam108B inh inactive, GSTO1 counter inactive, PME-1 inh inactive and PAD4 inh inactive.
For CC(Oc1ccc2ccc(=O)oc2c1)C(=O)NC1CC(C)(C)NC(C)(C)C1 (centres undefined) the results were pPAFAH FP inh inactive, Fam108B inh inactive, GSTO1 counter inactive, PME-1 inh inactive and PAD4 inh inactive.
Screening COc1cc(CN2CC(=O)N(c3cc(Cl)ccc3C)C2=S)cc(OC)c1OC returned pPAFAH FP inh inactive, Fam108B inh inactive, GSTO1 counter inactive, PME-1 inh inactive and PAD4 inh inactive.
For COc1cc(C2C(C#N)=C(N)Oc3c2ccc2ccccc32)ccc1OCC(=O)Nc1cccc(C)c1 (centres undefined) the results were pPAFAH FP inh 33, Fam108B inh inactive, GSTO1 counter inactive, PME-1 inh inactive and PAD4 inh inactive.
For CCCN(CCC)CCCNC(=O)c1cn(CC)c2ccc(S(=O)(=O)N(C)C3CCCCC3)cc2c1=O the results were pPAFAH FP inh inactive, Fam108B inh inactive, GSTO1 counter inactive, PME-1 inh 49 and PAD4 inh inactive.
Screening Cc1ccc2nc(Cl)c3nnnn3c2c1 returned pPAFAH FP inh inactive, Fam108B inh inactive, GSTO1 counter inactive, PME-1 inh inactive and PAD4 inh 22.
Screening CC(=O)c1sc(N/N=C/c2cccc(O)c2)nc1C returned pPAFAH FP inh inactive, Fam108B inh inactive, GSTO1 counter inactive, PME-1 inh inactive and PAD4 inh inactive.
For COc1cc(/C=N/Nc2nc3ccccc3s2)ccc1OC(=O)c1ccccc1F the results were pPAFAH FP inh inactive, Fam108B inh inactive, GSTO1 counter inactive, PME-1 inh inactive and PAD4 inh inactive.
COCCCn1c(SCc2ccc(OC)cc2)nc2cc(OC)c(OC)cc2c1=N was read as pPAFAH FP inh 25, Fam108B inh inactive, GSTO1 counter inactive, PME-1 inh inactive and PAD4 inh inactive.
O=C(Nc1cccc(C(=O)N2CCCCC2)c1)c1ccccc1Br was read as pPAFAH FP inh inactive, Fam108B inh inactive, GSTO1 counter inactive, PME-1 inh inactive and PAD4 inh inactive.
